Data: PubChem BioAssay AID493152 (Sanford-Burnham Center for Chemical Genomics, 2011)
The list shows a part of the results. Calls of active or inactive are those of the source.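 The calls were made as follows: active = inhibition reaching a set limit in any replicate at 20 µM, the limit being 80% of the first screen's; inactive = the rest.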

biological target: DNA dC->dU-editing enzyme APOBEC-3G (Homo sapiens) (UniProt Q9HC16); assay: human A3G ssDNA deamination inhibition, hit confirmation – biochemical, fluorescence, single-stranded DNA substrate, single concentration (AID 493152); details: recombinant A3G ssDNA deaminase, UDG/FAM-TAMRA fluorescence; at 20 µM; hits give high values
Sequence (Q9HC16 whole entry, looked up): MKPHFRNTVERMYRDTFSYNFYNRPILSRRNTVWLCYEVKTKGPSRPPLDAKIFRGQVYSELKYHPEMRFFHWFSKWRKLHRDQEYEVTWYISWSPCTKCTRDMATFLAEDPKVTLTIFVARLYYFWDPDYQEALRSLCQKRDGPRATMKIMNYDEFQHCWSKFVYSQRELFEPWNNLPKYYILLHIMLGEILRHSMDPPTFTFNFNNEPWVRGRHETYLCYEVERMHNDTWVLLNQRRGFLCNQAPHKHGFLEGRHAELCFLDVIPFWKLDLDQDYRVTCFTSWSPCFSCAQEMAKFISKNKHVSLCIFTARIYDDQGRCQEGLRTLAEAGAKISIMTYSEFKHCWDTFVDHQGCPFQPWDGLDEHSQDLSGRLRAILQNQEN

inhibition, active:
Cc1ccc(C(=O)c2c(NC(=O)c3ccccc3)sc(C)c2C)cc1 24.2%
S=c1[nH]nc(-c2ccncc2)n1/N=C/c1ccccc1Cl 95.7%
COCc1c(N)c(C)nc(Cl)c1C#N 84.5%
S=c1[nH]nc(-c2ccco2)n1/N=C/c1ccccc1 -3.73%
S=c1[nH]ccn1-c1ccc(Cl)cc1 74%
O=C1C=CC(=O)N1c1ccc(N2CCCCC2)cc1 91%
CC(=O)N1CC[n+]2c(-c3ccc([N+](=O)[O-])cc3)csc21 50.5%
